CYP2C9 inhib: inhibitors of human CYP2C9; CYP2C9 Supersomes, luciferin-H conversion, luminescence; AID 777; 20% of 96,000 active; inhibition, % at 5 µM;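 active = blocking of liver enzyme CYP2C9 beyond about 50% at 5 µM, limit read from the data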
Target sequence (P11712 whole entry, looked up): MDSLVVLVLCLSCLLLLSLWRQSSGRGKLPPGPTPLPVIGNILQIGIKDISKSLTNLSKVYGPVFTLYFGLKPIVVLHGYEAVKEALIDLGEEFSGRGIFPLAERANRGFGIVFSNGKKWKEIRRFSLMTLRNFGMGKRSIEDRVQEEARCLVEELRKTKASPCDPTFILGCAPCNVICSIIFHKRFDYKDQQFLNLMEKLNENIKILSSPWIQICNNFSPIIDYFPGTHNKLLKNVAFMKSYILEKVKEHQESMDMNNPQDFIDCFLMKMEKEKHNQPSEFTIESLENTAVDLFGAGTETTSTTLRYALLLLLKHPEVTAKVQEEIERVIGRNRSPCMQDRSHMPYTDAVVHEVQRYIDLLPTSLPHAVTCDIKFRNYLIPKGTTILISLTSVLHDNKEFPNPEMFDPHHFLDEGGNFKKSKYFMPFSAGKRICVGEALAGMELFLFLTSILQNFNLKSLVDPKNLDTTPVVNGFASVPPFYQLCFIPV
Mac1 fbg inh: CD11b/CD18-fibrinogen binding inhibition; P05107+P11215; K562 CD11b/CD18 adhesion to fibrinogen, ATPlite luminescence; Mn2+ added to activate the integrin; inhibition, % at 10 µM; 0.54% of 93,000 active; AID 1497;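 active = primary inhibition of 50% or more at 10 µM, then 40% or more on retest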
CYP2C19 act: cytochrome P450 2C19 (human) activation; P33261; recombinant CYP2C19, luciferin-H EGE luminescence; stronger effect = higher value; 0 = fully inhibited enzyme, 1 = untreated enzyme; 96,000 tested, under 10 active; AID 1025; activation factor at 5 µM;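 active = activation factor of at least 2 at 5 µM in the primary screen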;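 note: 0 = wells with 2.5 mM tranylcypromine and 1 = vehicle-only wells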
CYP2C9 act: increases human cytochrome P450 2C9 activity; P11712; recombinant CYP2C9, luciferin-H conversion, luminescence; stronger effect = higher value; factor 1 = untreated enzyme, 0 = blocked; activation factor at 5 µM; 1.4% of 96,000 active;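 active = activation factor of 2 or more for CYP2C9 at a 5 µM dose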;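 note: 0 = sulfaphenazole-blocked wells and 1 = vehicle-only wells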
CYP2C19 inh: blocks human cytochrome P450 2C19; AID 778; P33261; CYP2C19 Supersomes, luciferin-H EGE luminescence, 30 min; 21% of 96,000 active; inhibition, % at 5 µM;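 active = CYP2C19 inhibition above a set limit at 5 µM in the primary screen, cut at about 50% in these data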;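 note: plate controls were negative control wells for no effect and 2.5 mM tranylcypromine positive control for full effect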
Mac1 fbg enh: CD11b/CD18-fibrinogen binding enhancement; P05107+P11215; K562 CD11b/CD18 adhesion to fibrinogen, ATPlite luminescence; activation, % at 10 µM; 0.07% of 93,000 active; AID 1499;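 active = 10 µM primary screen giving 50% or more activity, confirmed by 40% or more on retest at that dose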
The depositor's hits bear a star; x = not tested or not shown. The list is not random: actives were taken first. Their share in the collection is about 28%.

SMILES | CYP2C9 inhib | Mac1 fbg inh | CYP2C19 act | CYP2C9 act | CYP2C19 inh | Mac1 fbg enh
COc1ccc(CCNC(=O)c2cccnc2)cc1OC | -13 | 1 | 0.6 | 1.1 | 45 | -3
COc1cc(C2N(c3ccc(Cl)cc3)C(=O)C3CCCN32)cc(OC)c1OC (stereo unspecified) | -12 | 4 | 0.9 | 1.1 | 8 | -3
Cc1cc(C(F)F)n2ncc(C(=O)NCc3ccccc3)c2n1 | -10 | 7 | 0.4 | 1.1 | 60* | 0
CC(=O)Nc1nc(COc2ccccc2)cs1 | 59* | -1 | 0.1 | 0.4 | 89* | -1
c1ccc(Cc2nnc3sc(Nc4ccccc4)nn23)cc1 | -1 | -10 | 1 | 1 | -4 | -2
CC(=O)Nc1nc(CC(=O)c2ccccc2)cs1 | -11 | -31 | 0.3 | 1.1 | 65* | -3
CCCOc1ccccc1C1CC(=O)NC(C)=C1C(=O)OCC(C)C (stereo unspecified) | -6 | x | 0.4 | 1.1 | 56* | x
COc1ccc(CCn2c(SCC(=O)Nc3cc(C)on3)nc3ccccc3c2=O)cc1OC | 51* | -1 | 0.4 | 0.5 | 64* | 19
CC(NC(=O)c1ccccc1NC(=O)c1ccco1)c1ccccc1 (stereo unspecified) | 70* | -8 | 0.6 | 0.3 | 36 | -2
COCCCNC(=O)c1cn(Cc2c(F)cccc2Cl)nn1 | 17 | 0 | 0.9 | 0.8 | 14 | 5
CCn1c(CSCc2ccc(C)cc2)nnc1SCC(=O)NCc1ccccc1 | 54* | x | 0.8 | 0.5 | 24 | x
CCOc1ccccc1NC(=O)c1ccccc1-c1nc(-c2ccccc2OC)no1 | 63* | 8 | 0.6 | 0.4 | 39 | -5
Cc1ccc(C(=O)c2c(NC(=O)c3ccccc3C)sc(C)c2C)cc1 | 78* | -11 | 0.7 | 0.2 | 30 | 19
CC(C)OC(=O)c1cc(C(=O)c2cc(F)ccc2O)coc1=N | 73* | -33 | 0.1 | 0.3 | 85* | -2
COc1cc(C(=O)Nc2ccc(Br)cc2C(=O)c2cc(OC)c(OC)c(OC)c2)cc(OC)c1OC | 93* | -8 | 0.3 | 0.1 | 68* | 16
Cc1ccc(N(CC(=O)N2CCN(C3CCCCC3)CC2)S(=O)(=O)c2cccnc2)cc1 | 74* | 12 | 0.7 | 0.3 | 31 | 0
Cc1csc(NC(=O)CSc2ncn(-c3ccccc3)n2)n1 | 20 | 1 | 0.8 | 0.8 | 19 | -2
O=C(CCCOc1ccc(Cl)cc1)Nc1nncs1 | 68* | -2 | 0.3 | 0.3 | 68* | -6
CCN1C(=O)N(CN2CCOCC2)C2C1N(CN1CCOCC1)C(=O)N2CC (stereo unspecified) | 14 | -11 | 1 | 0.9 | 0 | 3
O=C(C1c2ccccc2C(=O)N2CCc3ccccc3C12)N1CCN(Cc2ccccc2)CC1 (stereo unspecified) | 3 | -9 | 1 | 1 | -2 | -2
Cc1cc(NCCCn2ccnc2)n2nc(C)c(-c3ccccc3)c2n1 | 88* | 2 | 0.1 | 0.1 | 90* | -3
CCCC1=C(C(=O)OCC)C(c2ccccc2OC)NC(=O)N1 (stereo unspecified) | 22 | -16 | 0.7 | 0.8 | 29 | 0
CCOC(=O)Cc1cc(=O)[nH]c(/N=C(\N)Nc2ccc(C)cc2C)n1 | 9 | -1 | 0.8 | 0.9 | 16 | 0
O=C(O)c1cccc(CSc2ncccn2)c1 | -4 | -6 | 1 | 1 | -4 | 1
CC(C)NS(=O)(=O)c1ccc(OCC(=O)NCC2CCCO2)c(Cl)c1 (stereo unspecified) | 66* | 11 | 0.3 | 0.3 | 67* | -2
SMILES | CYP2C9 inhib | Mac1 fbg inh | CYP2C19 act | CYP2C9 act | CYP2C19 inh | Mac1 fbg enh
Nc1ccc2c(c1)COc1ccccc1O2 | 36 | 13 | 0.3 | 0.6 | 69* | -1
CC(C)(C)C1CCc2onc(C(=O)Nc3cnn(Cc4ccc(F)cc4)c3)c2C1 (stereo unspecified) | 12 | -18 | 0.9 | 0.9 | 9 | 7
CC1(C)Cc2cccc(OCC(=O)N3CCN(S(=O)(=O)c4ccccc4)CC3)c2O1 | -18 | 6 | 0.7 | 1.2 | 31 | 0
Cc1ccc(-c2n[nH]c(=S)n2/N=C\c2ccco2)cc1 | x | -11 | x | x | x | 14
CN1C2CCC1CC(OC(=O)c1c[nH]c3ccccc13)C2 (stereo unspecified) | 17 | -25 | 0.9 | 0.8 | 10 | -1
Cc1ccc(S(=O)(=O)N2CCN(C(=O)c3nn(C(C)C)c(=O)c4ccccc34)CC2)cc1C | 59* | 9 | 0.6 | 0.4 | 38 | 1
Cc1csc(SCC(=O)Nc2cccc(S(=O)(=O)N3CCCC3)c2)n1 | 78* | -6 | 0.2 | 0.2 | 81* | -5
CC(C)c1nnc(-c2ccc(Cl)cc2)c(N(C)C)n1 | 15 | x | 0.7 | 0.9 | 33 | x
O=C(NCc1ccccc1)C1CCN(S(=O)(=O)c2cccc3cccnc23)CC1 | -57 | 6 | 1 | 1.6 | -3 | -1
Cc1csc(NC(=O)CCc2nc3ccccc3s2)n1 | -77 | -11 | 0.2 | 1.8 | 83* | 36
O=C(CN1CCC(n2nnc3cc(F)ccc32)CC1)Nc1ccccc1N1CCOCC1 | 85* | 8 | 0 | 0.1 | 96* | 4
COC(=O)[C@H](C)NC(=O)Nc1cccc(C)c1 | 6 | 7 | 1 | 0.9 | -1 | -5
CCOC(=O)C(NC(=O)c1ccccc1)(N1CCOCC1)C(F)(F)F (stereo unspecified) | -5 | -2 | 0.9 | 1.1 | 13 | 0
O=c1[nH]c2ccsc2c(=O)n1-c1ccc(F)c(Cl)c1 | 25 | -4 | 0.7 | 0.7 | 30 | -3
Nn1c(=O)c2ccccc2n2c(SCc3ccc(C(F)(F)F)cc3)nnc12 | 50* | -4 | 0.6 | 0.5 | 42 | -1
CCOc1cc(C(=O)OCC(=O)NCc2ccco2)cc(OCC)c1OCC | 57* | -3 | 0.4 | 0.4 | 58* | -1
Cc1nn(Cc2ccc(Cl)cc2)c(C)c1NC(=O)c1noc2c1CCc1ccccc1-2 | -8 | 54 | 1 | 1.1 | -1 | 2
Cc1ccc(NCCC(=O)c2cccc([N+](=O)[O-])c2)cc1 | 36 | -19 | 0.1 | 0.6 | 94* | -2
COc1ccc(CCNC(=O)COC(=O)Cc2ccc(OC)cc2)cc1 | x | -5 | x | x | x | -1
N#Cc1cccc(-n2nnnc2-c2ccc3c(c2)OCO3)c1 | 22 | -18 | 0 | 0.8 | 97* | -2
Cc1cc(C(=O)N2CCc3ccccc32)c2ccccc2n1 | 38 | -11 | 0.3 | 0.6 | 65* | -5
COc1ccccc1C1C=C(c2ccc(C)cc2)Nc2nnnn21 (stereo unspecified) | 71* | -20 | 0.1 | 0.3 | 85* | -2
O=C(CS(=O)(=O)Cc1ccccc1)N1CCc2ccccc2C1 | -5 | -18 | 0.6 | 1.1 | 43 | 10
Cc1ccc(C)c(S(=O)(=O)NC(C)C(=O)Nc2ccc(-c3nc4ccccc4s3)cc2)c1 (stereo unspecified) | 4 | 7 | 1 | 1 | 0 | 5
CSc1nnc([C@@H](NC(=O)OC(C)(C)C)C(C)C)o1 | 21 | 52 | 0.6 | 0.8 | 38 | 0
COC(=O)c1cc2c(C)nn(-c3ccccc3)c2s1 | 10 | -10 | 0.5 | 0.9 | 52* | 2

Screening results as filed in PubChem.
